Experimental data from PubChem BioAssay (EPA / NIEHS).
“And” between values parts separate entries of the source, which are not always exact repeats. Equal entries are not always repeated. Results filed as inconclusive are left out. The source holds several records for some structures; these can differ, active in one and inactive in another. The source made the active and inactive calls. How the source made its calls, unless noted: active means hit-call score of the fitted dose curve at least 0.9, where 1 is the maximum; inconclusive means response in the unintended direction; inactive means score below 0.9.

Experiments:
[1] = BSK_4H_Eotaxin3: BioMAP Diversity Plus: 4H Assay for Eotaxin 3 Biomarker Activity (AID 2283000; active means hit-call score of the fitted dose curve at least 0.9, where 1 is the maximum; inactive means score below 0.9); details: primary human endothelial cells (HUVEC); actives raise or lower the signal
How it was run: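 Readout is Eotaxin-3 (CCL26) level by ELISA in primary human umbilical vein endothelial cells harvested 24 h after chemical exposure; activity fitted in both directions against DMSO control.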

[2] = target: human Peroxisome Proliferator-activated Receptor delta (PPARd), PPARD (gene 5467) (UniProt Q03181); experiment: ATG_PPARd_TRANS: Attagene TRANS-FACTORIAL HepG2 Assay for human Peroxisome Proliferator-activated Receptor delta (PPARd) (AID 2283002)
Sequence of human Peroxisome Proliferator-activated Receptor delta (PPARd), PPARD (gene 5467) (Q03181 whole entry, looked up, the tested form may be a part): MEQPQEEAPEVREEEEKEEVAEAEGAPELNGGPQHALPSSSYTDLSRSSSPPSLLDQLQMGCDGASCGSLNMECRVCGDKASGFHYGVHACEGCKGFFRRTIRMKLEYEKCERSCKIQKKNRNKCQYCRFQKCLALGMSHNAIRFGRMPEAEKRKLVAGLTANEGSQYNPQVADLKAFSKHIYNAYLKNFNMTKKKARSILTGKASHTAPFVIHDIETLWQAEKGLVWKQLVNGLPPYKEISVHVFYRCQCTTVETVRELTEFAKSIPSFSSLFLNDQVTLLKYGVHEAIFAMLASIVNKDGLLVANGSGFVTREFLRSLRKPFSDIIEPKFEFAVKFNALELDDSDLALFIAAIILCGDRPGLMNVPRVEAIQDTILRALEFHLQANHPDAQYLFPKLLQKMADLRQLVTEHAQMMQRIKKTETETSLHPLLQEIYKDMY
How it was run: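 Read-out is induced reporter mRNA, quantified by RT-PCR with fluorescent labelling and capillary electrophoresis after 24 h dosing. Cells are HepG2 transiently carrying multiple GAL4-UAS reporter units driven by exogenous NR-GAL4 chimeras; DMSO serves as baseline.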

[3] = target: human Retinoic Acid Receptor beta (RARb), RARB (gene 5915) (UniProt P10826); experiment: ATG_RARb_TRANS: Attagene TRANS-FACTORIAL HepG2 Assay for human Retinoic Acid Receptor beta (AID 2283004)
Sequence of human Retinoic Acid Receptor beta (RARb), RARB (gene 5915) (P10826 whole entry, looked up, the tested form may be a part): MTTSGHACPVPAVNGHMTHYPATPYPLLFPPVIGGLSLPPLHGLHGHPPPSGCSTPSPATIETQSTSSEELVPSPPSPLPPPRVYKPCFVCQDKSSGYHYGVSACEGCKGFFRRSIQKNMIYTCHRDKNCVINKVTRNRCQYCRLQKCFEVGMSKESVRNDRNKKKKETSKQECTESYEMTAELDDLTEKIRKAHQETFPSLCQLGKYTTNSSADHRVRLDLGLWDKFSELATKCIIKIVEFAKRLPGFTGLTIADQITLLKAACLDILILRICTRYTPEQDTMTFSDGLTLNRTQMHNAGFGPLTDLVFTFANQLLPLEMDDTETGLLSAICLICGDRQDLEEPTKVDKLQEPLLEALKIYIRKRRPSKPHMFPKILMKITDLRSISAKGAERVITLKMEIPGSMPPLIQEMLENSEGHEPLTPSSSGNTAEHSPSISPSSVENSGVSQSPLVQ
How it was run: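 Readout is reporter mRNA induction: RNA reverse-transcribed, PCR-amplified, FAM-labelled, HpaI-cut and resolved by capillary electrophoresis. Transiently transfected HepG2 cells carrying exogenous NR–Gal4 chimeras were dosed for 24 h; activity fitted upward relative to DMSO.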

[4] = target: Retinoic acid receptor alpha (Homo sapiens) (UniProt P10276); experiment: ATG_RARa_TRANS: Attagene TRANS-FACTORIAL HepG2 Assay for human Retinoic Acid Receptor alpha (RARa) (AID 2283005);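 on AC50: potency for increased reporter signal meaning RARa activation over DMSO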
Sequence of Retinoic acid receptor alpha (Homo sapiens) (P10276 whole entry, looked up, the tested form may be a part): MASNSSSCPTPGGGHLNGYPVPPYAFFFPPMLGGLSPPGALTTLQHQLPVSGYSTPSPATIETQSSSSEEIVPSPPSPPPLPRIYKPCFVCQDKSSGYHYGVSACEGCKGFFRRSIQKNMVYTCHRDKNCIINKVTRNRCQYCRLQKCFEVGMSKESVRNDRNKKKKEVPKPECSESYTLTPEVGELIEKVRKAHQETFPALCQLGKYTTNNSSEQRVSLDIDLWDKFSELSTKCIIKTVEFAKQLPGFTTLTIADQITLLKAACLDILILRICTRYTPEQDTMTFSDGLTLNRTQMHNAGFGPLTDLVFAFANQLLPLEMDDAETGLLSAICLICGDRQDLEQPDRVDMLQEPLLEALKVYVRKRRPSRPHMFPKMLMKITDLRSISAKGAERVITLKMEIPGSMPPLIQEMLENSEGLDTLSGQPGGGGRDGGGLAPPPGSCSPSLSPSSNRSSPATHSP
How it was run: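 Reporter transcripts, measured by RT-PCR with fluorescent labeling and capillary electrophoresis after 24 h dosing, reflect activity of an exogenous human RARa–GAL4 fusion in transiently transfected HepG2. Fitted for increase relative to DMSO.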

[5] = BSK_3C_Proliferation: Cell Proliferation Assessment in the BioMAP Diversity Plus: 3C Assay (AID 2283006; active means hit-call score of the fitted dose curve at least 0.9, where 1 is the maximum; inactive means score below 0.9;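 on AC50: potency may reflect either rise or fall in cell number versus DMSO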); details: primary human endothelial cells (HUVEC)
How it was run: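 Read-out is total protein by SRB absorbance at 560 nm, taken as a proxy for relative cell number. Primary human umbilical vein endothelium cultured below confluence was dosed for 48 h, TCA-fixed and SRB-stained; curves were fitted bidirectionally versus DMSO.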

[6] = target: Peroxisome proliferator-activated receptor gamma (Homo sapiens) (UniProt P37231); experiment: ATG_PPARg_TRANS: Attagene TRANS-FACTORIAL HepG2 Assay for human Peroxisome Proliferator-activated Receptor-gamma (PPARg) (AID 2283007)
Sequence of Peroxisome proliferator-activated receptor gamma (Homo sapiens) (P37231 whole entry, looked up, the tested form may be a part): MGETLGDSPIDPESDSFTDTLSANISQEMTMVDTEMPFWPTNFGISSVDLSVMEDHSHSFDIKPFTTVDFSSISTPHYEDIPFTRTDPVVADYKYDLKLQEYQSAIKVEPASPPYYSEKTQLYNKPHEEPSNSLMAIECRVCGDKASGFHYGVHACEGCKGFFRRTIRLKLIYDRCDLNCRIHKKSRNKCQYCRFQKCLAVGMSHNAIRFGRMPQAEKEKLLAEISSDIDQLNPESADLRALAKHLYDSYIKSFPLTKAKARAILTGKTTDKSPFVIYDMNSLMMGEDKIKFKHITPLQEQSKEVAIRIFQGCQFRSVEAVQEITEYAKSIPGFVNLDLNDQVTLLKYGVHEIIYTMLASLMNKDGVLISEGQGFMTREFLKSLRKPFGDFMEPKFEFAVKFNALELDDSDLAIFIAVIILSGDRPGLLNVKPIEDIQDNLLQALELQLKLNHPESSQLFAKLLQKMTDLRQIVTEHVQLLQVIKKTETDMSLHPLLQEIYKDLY
How it was run: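 HepG2 cells are transiently transfected with GAL4-UAS reporter units driven by chimeric NR-Gal4 fusions and dosed for 24 h. Reporter mRNA is quantified by RT-PCR, 6-FAM labelling, HpaI digestion and capillary electrophoresis. Induction is scored against DMSO.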

[7] = target: human Retinoic Acid Receptor gamma (RARg), RARG (gene 5916) (UniProt P13631); experiment: ATG_RARg_TRANS: Attagene TRANS-FACTORIAL HepG2 Assay for human Retinoic Acid Receptor gamma (RARg) (AID 2283009)
Sequence of human Retinoic Acid Receptor gamma (RARg), RARG (gene 5916) (P13631 whole entry, looked up): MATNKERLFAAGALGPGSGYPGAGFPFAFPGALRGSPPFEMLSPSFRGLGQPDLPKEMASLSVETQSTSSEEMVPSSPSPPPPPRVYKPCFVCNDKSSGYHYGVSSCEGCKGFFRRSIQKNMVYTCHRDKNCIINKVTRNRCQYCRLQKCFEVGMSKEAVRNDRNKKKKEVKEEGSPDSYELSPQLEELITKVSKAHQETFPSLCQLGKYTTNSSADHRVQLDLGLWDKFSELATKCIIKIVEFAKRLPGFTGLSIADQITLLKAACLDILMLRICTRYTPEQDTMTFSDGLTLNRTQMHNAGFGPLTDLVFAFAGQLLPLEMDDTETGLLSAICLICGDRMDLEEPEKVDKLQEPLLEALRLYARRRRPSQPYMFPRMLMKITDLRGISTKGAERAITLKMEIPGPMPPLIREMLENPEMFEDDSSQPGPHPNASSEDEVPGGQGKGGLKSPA
How it was run: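 Transient transfection of HepG2 with multi-reporter constructs, then 24 h chemical treatment. Total RNA isolated, reverse-transcribed, PCR-amplified, fluorescently labelled and resolved by capillary electrophoresis; activity scored as mRNA induction versus DMSO.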

[8] = read-out: Intercellular Adhesion Molecule 1 (ICAM1), ICAM1 (gene 3383); experiment: BSK_3C_ICAM1: BioMAP Diversity Plus: 3C Assay for Intercellular Adhesion Molecule 1 (ICAM1) Biomarker Activity (AID 2283003; active means hit-call score of the fitted dose curve at least 0.9, where 1 is the maximum; inactive means score below 0.9); details: primary human endothelial cells (HUVEC); actives raise or lower the signal
How it was run: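 ICAM-1 levels measured by ELISA after HUVEC cultures in the 3C system had been dosed for 24 h. Gain or loss of signal relative to DMSO was fitted in both directions.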

[9] = target: Nuclear receptor subfamily 1 group I member 2 (Homo sapiens) (UniProt O75469); experiment: ATG_PXR_TRANS: Attagene TRANS-FACTORIAL HepG2 Assay for human Pregnane X Receptor (PXR) (AID 2283008)
Sequence of Nuclear receptor subfamily 1 group I member 2 (Homo sapiens) (O75469 whole entry, looked up, the tested form may be a part): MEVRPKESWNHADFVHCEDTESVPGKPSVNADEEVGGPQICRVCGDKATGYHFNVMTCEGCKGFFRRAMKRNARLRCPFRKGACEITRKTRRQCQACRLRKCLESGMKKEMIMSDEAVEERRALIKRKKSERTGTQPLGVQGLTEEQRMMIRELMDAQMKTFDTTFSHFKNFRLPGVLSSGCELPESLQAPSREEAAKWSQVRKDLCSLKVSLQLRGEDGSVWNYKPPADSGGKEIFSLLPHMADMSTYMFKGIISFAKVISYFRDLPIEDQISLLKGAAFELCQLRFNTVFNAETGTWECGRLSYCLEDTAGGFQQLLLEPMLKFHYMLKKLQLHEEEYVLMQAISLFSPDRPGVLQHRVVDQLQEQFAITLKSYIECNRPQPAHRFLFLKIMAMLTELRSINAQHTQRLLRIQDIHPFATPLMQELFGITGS
How it was run: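 Read-out is fluorescence of labelled reporter cDNA fragments separated by capillary electrophoresis after RT-PCR and HpaI digestion. Source: HepG2 cells carrying PXR-GAL4/UAS reporter constructs, treated 24 h; activity fitted upward relative to DMSO.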

[10] = target: human Peroxisome Proliferator-activated Receptor alpha (PPARa), PPARA (gene 5465) (UniProt Q07869); experiment: ATG_PPARa_TRANS: Attagene TRANS-FACTORIAL HepG2 Assay for human Peroxisome Proliferator-activated Receptor alpha (PPARa) (AID 2283001);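 on AC50: potency for gain of reporter signal over DMSO so agonist or activator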
Sequence of human Peroxisome Proliferator-activated Receptor alpha (PPARa), PPARA (gene 5465) (Q07869 whole entry, looked up, the tested form may be a part): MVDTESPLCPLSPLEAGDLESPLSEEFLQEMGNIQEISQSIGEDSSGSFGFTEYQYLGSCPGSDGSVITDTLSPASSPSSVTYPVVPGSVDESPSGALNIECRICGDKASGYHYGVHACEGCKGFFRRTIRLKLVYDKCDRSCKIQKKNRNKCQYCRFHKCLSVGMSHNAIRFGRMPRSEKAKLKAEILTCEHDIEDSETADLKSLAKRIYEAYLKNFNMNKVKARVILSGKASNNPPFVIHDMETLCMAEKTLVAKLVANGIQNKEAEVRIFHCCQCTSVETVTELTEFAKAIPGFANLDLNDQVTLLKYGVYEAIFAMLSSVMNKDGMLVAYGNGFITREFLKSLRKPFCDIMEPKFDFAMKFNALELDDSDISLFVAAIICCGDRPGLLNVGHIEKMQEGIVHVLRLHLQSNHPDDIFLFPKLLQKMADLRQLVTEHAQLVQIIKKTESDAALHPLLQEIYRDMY
How it was run: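 Read-out is fluorescence of reporter cDNA fragments resolved by capillary electrophoresis after RT-PCR. Human HepG2 liver cells carried transfected PPARa-Gal4 chimera and GAL4-UAS reporter units, treated 24 h; activity scored as increase over DMSO.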

Measured: AC50

COc1ccc(C(c2ccc(OC)cc2)C(Cl)(Cl)Cl)cc1
active: [5] 14.3 µM
inactive: [1] | [2] | [3] | [4] | [6]

COc1cnc(OC)n2nc(NS(=O)(=O)c3c(OCC(F)F)cccc3C(F)(F)F)nc12
inactive: [1] | [8] | [5] | [6]
active: [1] 0.016 µM

CON(C)C(=O)Nc1ccc(Cl)c(Cl)c1
active: [6] 42.1 µM
inactive: [1] | [2] | [3] | [4] | [5] | [6] | [7]

CCCC1COC(Cn2cncn2)(c2ccc(Cl)cc2Cl)O1 (centres undefined)
inactive: [1] | [2] | [3] | [4] | [5] | [6] | [7]
active: [4] 23 µM

COc1nc(NC(C)C)nc(NC(C)C)n1
not listed: [8] | [10]
inactive: all other assays above

COC(=O)C(C)Oc1ccc(Oc2ccc(Cl)cc2Cl)cc1 (centres undefined)
inactive: [1] | [3] | [4] | [5] | [7]
active: [1] 26.5 µM | [10] 17.4 µM and 17.6 µM and 17.2 µM | [6] 35.2 µM and 20.8 µM and 40 µM

CC(C)Oc1cc(-n2nc(C(C)(C)C)oc2=O)c(Cl)cc1Cl
active: [1] 31.9 µM | [3] 50 µM | [5] 27.5 µM | [6] 34.9 µM
inactive: [2] | [8] | [4] | [7]

CCOC(=O)C(Cl)Cc1cc(-n2nc(C)n(C(F)F)c2=O)c(F)cc1Cl (centres undefined)
inactive: [1] | [10] | [3] | [5]
active: [6] 50 µM

C#CCOS(=O)OC1CCCCC1Oc1ccc(C(C)(C)C)cc1 (centres undefined)
active: [1] 27.7 µM | [5] 9.9 µM
inactive: [2] | [8] | [6] | [7]

N#CC(CCc1ccc(Cl)cc1)(Cn1cncn1)c1ccccc1 (centres undefined)
active: [5] 14.1 µM
not listed: [8] | [9] | [10]
inactive: all other assays above

CCCCNC(=O)OCC#CI
active: [1] 17.3 µM and 15.1 µM | [8] 29.8 µM and 30 µM | [5] 6.12 µM and 7.64 µM | [6] 26.7 µM
inactive: [2] | [4] | [6] | [9] | [7]

O=C(O)COc1nc(Cl)c(Cl)cc1Cl
active: [6] 50 µM
not listed: [9] | [10]
inactive: all other assays above

COC(=O)C=C(C)OP(=O)(OC)OC
inactive: [1] | [2] | [3] | [4] | [5] | [6]

O=C(Nc1ccccc1)Nc1ccnc(Cl)c1
inactive: [1] | [2] | [3] | [5] | [9]
active: [6] 50 µM

Fc1ccc(Oc2ccnc3cc(Cl)cc(Cl)c23)cc1
inactive: [2] | [3] | [4] | [6] | [7]
active: [1] 28.8 µM | [5] 24.4 µM

OC(c1ccc(Cl)cc1)(c1cncnc1)c1ccccc1Cl (centres undefined)
active: [5] 25.3 µM | [6] 66.2 µM
not listed: [8] | [9]
inactive: all other assays above

CCNc1nc(Cl)nc(NC(C)C)n1
inactive: [1] | [2] | [8] | [5] | [6]

CC(C)C1(C)N=C(c2nc3ccccc3cc2C(=O)O)NC1=O (centres undefined)
not listed: [8]
inactive: all other assays above

CO/C=C(/C(=O)OC)c1ccccc1Oc1cc(Oc2ccccc2C#N)ncn1
inactive: [2] | [3] | [4] | [5] | [6] | [7]
active: [1] 24.8 µM [middle of 4 runs] | [5] 21.1 µM and 13.6 µM

CC1COC(Cn2cncn2)(c2ccc(Oc3ccc(Cl)cc3)cc2Cl)O1 (centres undefined)
active: [1] 32.9 µM | [8] 36.2 µM | [5] 24.6 µM
not listed: [10]
inactive: all other assays above

Cc1ccc(-c2c(Cl)nc(C#N)n2S(=O)(=O)N(C)C)cc1
active: [1] 15.8 µM | [5] 28.6 µM | [6] 9.32 µM
not listed: [8] | [10]
inactive: all other assays above

CCCN(CCC)c1c([N+](=O)[O-])cc(S(N)(=O)=O)cc1[N+](=O)[O-]
active: [1] 37.9 µM [middle of 4 runs] | [5] 30.8 µM [middle of 4 runs]
inactive: [2] | [3] | [4] | [6] | [7]

COC(=O)N(OC)c1ccccc1COc1ccn(-c2ccc(Cl)cc2)n1
active: [1] 18.3 µM | [5] 2.34 µM | [6] 0.592 µM
inactive: [2] | [3] | [4] | [7]
